High-throughput results from PubChem BioAssay.
Most compounds without a hit are left out; they make up all but 3.3% or so of the library.
Calb FLC – C. albicans growth inhibition with fluconazole, primary screen, CaCi-2 strain, Alamar Blue fluorescence; C. albicans CaCi-2 (fluconazole-resistant clinical isolate) + fluconazole, 48 h; growth inhibition, % (no concentration beside the values); 300,000 compounds, 0.57% hits;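 active = growth inhibition above about 58% in most replicates, limit read from the data, passing the limit was not always enough; inconclusive = exactly half the replicates above a set limit; inactive = most replicates below a set limit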;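 note: all wells also contain fluconazole at 8 µg/ml as a sub-toxic cotreatment; 0% = median of DMSO wells and 100% = median of geldanamycin control wells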
Cardio protect – cardioprotection against H2O2-induced cell death, primary screen, uHTS, H9c2 cells, ATPLite luminescence. H9c2 cardiomyocytes, H2O2 injury protection, 2 h. protection from H2O2 cell death, % at 20 µM. 360,000 compounds, 0.63% hits. AID 588492, 2011;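 active = compounds giving at least 50% protection of heart cells from peroxide-induced death in the single-dose screen, raw or plate-pattern-corrected value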;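 note: 0% = DMSO wells with peroxide and 100% = DMSO wells without peroxide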
PHOSPHO1 inh – PubChem AID 1565; Phosphoethanolamine/phosphocholine phosphatase (Homo sapiens), Q8TCT1; recombinant PHOSPHO1, absorbance phosphatase assay; inhibition, % at 13.3 µM; 290,000 compounds, 1.1% hits; in the data active = inhibition above about 60%
Target sequence (Q8TCT1 whole entry, looked up): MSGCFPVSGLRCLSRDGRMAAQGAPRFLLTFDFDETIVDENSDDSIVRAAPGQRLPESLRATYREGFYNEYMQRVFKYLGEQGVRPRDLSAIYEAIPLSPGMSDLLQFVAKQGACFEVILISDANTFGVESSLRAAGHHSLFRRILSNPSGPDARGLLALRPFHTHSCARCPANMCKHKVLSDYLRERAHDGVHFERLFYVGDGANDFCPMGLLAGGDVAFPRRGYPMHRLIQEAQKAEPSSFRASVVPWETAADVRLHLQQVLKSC
KCC2 mod – KCC2 cotransporter modulators, thallium flux, primary screen, cell-based, HEK293 KCC2, FluoZin-2 fluorescence, MLSMR; Solute carrier family 12 member 5 (Homo sapiens), Q9H2X9; KCC2 cells, thallium flux FluoZin-2 fluorescence; B-score of Tl+ flux slope (higher = more flux/activation; lower = inhibition) at 10 µM; 190,000 compounds, 2.2% hits; AID 1456, 2008;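 active = thallium flux slope and its plate-corrected score both differing from the plate sample mean at a set confidence after two filtering rounds, in either direction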;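 note: slope of fluorescence scaled to starting intensity during 10 to 20 s after thallium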
Efflux pump inh – inhibitors of Candida efflux pumps in yeast, primary screen, S. cerevisiae, Nile Red, multiplex. inhibition, % at 10 µM. 330,000 compounds, 0.44% hits. S. cerevisiae Candida pump triplex;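 active = plate passing quality check with inhibition over a set limit, or well fluorescence over plate mean plus 4 SD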;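 note: Nile Red retained in pooled yeast measured as flow cytometry median fluorescence; 0% = buffer negative control and 100% = Enniatin B positive control; higher means more Nile Red kept so more efflux inhibition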
KCC2 sec1 – KCC2 modulators in sodium-free buffer, confirmation, cell-based, HEK293 KCC2, thallium flux, secondary assay; shares compounds with KCC2 mod; FluoZin2 fluorescence; active compounds read high; normalised thallium flux (F/F0 slope) at 10 µM; 3,700 compounds, 15% hits; AID 1713, 2009;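 active = thallium flux slope above the same plate's solvent-only control mean plus 3 SD; inconclusive = the two replicate wells disagree; inactive = no significant difference from solvent-only control wells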
KCC2 bumet counter – thallium flux persisting under bumetanide in KCC2 cells, confirmation, counter-screen for KCC2 modulator project, cell-based, HEK293 KCC2, FluoZin2, secondary assay 3 | shares compounds with KCC2 mod | HEK293-KCC2 + bumetanide/ouabain; active compounds read high | normalized thallium flux at 10 µM | 3,700 compounds, 49% hits;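 active = thallium entry rate above the same plate's blocked-transporter control wells by more than 3 SD; inconclusive = the two repeat wells disagree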;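 note: raw slope of fluorescence over initial fluorescence between 10 and 20 s after thallium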
KCC2 secondary2 – KCC2 modulators without ouabain present, confirmation, cell-based, HEK293 KCC2, thallium flux, FluoZin2, secondary assay 2. thallium flux FluoZin2 fluorescence; actives lie on both sides; F/F0 rise rate, 10–20 s post-thallium. shares compounds with KCC2 mod. AID 1715, 2009. 3,700 compounds, 23% hits. normalized thallium flux at 10 µM;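 active = thallium flux slope more than 3 SD above or below the plate's solvent-only control mean, mostly below; inconclusive = the two repeat wells disagreed; inactive = no significant shift from solvent-only controls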;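 note: raw slope with 0.1% DMSO as baseline and bumetanide as block control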
HEK293 Tl flux – thallium flux modulation in parental HEK cells, confirmation, counter-screen for KCC2 modulator project, cell-based, counterscreen 1; shares compounds with KCC2 mod; HEK293 parental cells, thallium flux FluoZin2, ouabain; baseline-ratio fluorescence slope, 10–20 s after thallium; thallium flux rate (normalised fluorescence) at 10 µM; 3,700 compounds, 46% hits; AID 1716, 2009;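 active = thallium flux rate significantly above the same plate's solvent-only control wells, beyond their mean plus 3 SD; inconclusive = the two replicate wells gave conflicting results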
KCC2 ouabain – KCC2 inhibitors and activators, ouabain retest, confirmation, HEK-KCC2 cells; raw Tl+ flux slope (below DMSO = inhibition, above = activation) at 10 µM; HEK293-KCC2, thallium flux FluoZin2 fluorescence; bidirectional: low = inhibitor, high = activator; 3,700 compounds, 48% hits; shares compounds with KCC2 mod; AID 1717, 2009;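 active = thallium flux slope beyond 3 SD from same-plate DMSO control mean in most replicates, usually higher, sometimes lower; inconclusive = repeat tests gave conflicting results; inactive = no significant difference from controls in most replicates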;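 note: slope of initial-normalized fluorescence between seconds 10 and 20 after thallium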
HEK293 Tl flux2 – native HEK Tl+ uptake effects, second counter-screen – HEK cells, counterscreen 2, counter-screen for KCC2 modulator project, confirmation; shares compounds with KCC2 mod; HEK293 parental, thallium flux FluoZin-2 fluorescence slope; thallium flux slope at 10 µM; 3,700 compounds, 33% hits;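 active = thallium flux slope above the same plate's solvent-control mean plus 3 SD in both duplicate wells; inconclusive = duplicate wells that disagreed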;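 note: run without ouabain in cells lacking the KCC2 cotransporter; slope of fluorescence scaled to its starting value between 10 and 20 s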
* = called active by the depositor; ? = inconclusive; · = no result shown.

SMILES | Calb FLC | Cardio protect | PHOSPHO1 inh | KCC2 mod | Efflux pump inh | KCC2 sec1 | KCC2 bumet counter | KCC2 secondary2 | HEK293 Tl flux | KCC2 ouabain | HEK293 Tl flux2
COCCCn1[nH]c2c3c(ccc2c1=O)C(=O)c1ccccc1C3=O | 9.0 | -10.1 | 7.4 | · | 0.1 | 0.00503 | ? | 0.0304 | 0.00805 | 0.0192 | 0.0118
COc1cccc(CNc2nc3cc(-c4ccc(OC)cc4C)sc3c(=O)n2C)c1 | · | -20.0 | · | · | · | · | · | · | · | · | ·
Cn1c(C(=O)NCCCN2CCc3ccccc3C2)cc2c(=O)n(C)c3ccccc3c21 | -6.3 | 32.9 | -3.3 | · | 0.1 | 0.0058 | 0.00541 | 0.0231* | 0.00778 | ? | 0.0116
O=S(=O)(NC1CC1)c1cccc(S(=O)(=O)N2CCCC2)c1 | -5.4 | -9.4 | -10.9 | · | 0.0 | · | · | · | · | · | ·
CCOCCn1ccc2c(OCC(=O)Nc3ccc(OC)cc3OC)cccc2c1=O | 8.1 | 11.5 | · | · | 0.0 | · | · | · | · | · | ·
CCC(CC)NC(=O)COC(=O)c1ccc(NS(=O)(=O)c2ccc3c(c2)OCCO3)cc1 | 5.9 | 1.4 | 0.3 | 2.71* | 0.2 | 0.00882 | 0.00741 | 0.0304 | 0.0069 | 0.0199 | 0.0104*
CSc1ccccc1NC(=O)c1cnccn1 | 8.3 | 1.2 | 31.2 | 3.42* | 0.2 | 0.00719 | 0.00485 | 0.0331 | 0.00706 | 0.0197 | 0.00992
CC(C)(C)C(=O)Nc1nnc(-c2ccncc2)o1 | -15.1 | 5.1 | 6.0 | 1.45 | 0.8 | · | · | · | · | · | ·
CCOC(=O)c1cnn(-c2nc(OC)cc(OC)n2)c1C(F)(F)F | 2.4 | 7.1 | 1.9 | -10.7* | 0.1 | 0.00694 | 0.00427 | 0.0295 | 0.00732 | 0.0186 | 0.0103
Cc1cccc(Cc2nc3ccccc3[nH]2)c1 | · | -5.3 | · | · | · | · | · | · | · | · | ·
Cc1ccc(-c2csc(N)n2)cc1 | · | -6.8 | · | · | · | · | · | · | · | · | ·
c1ccc(CSc2nnc(-c3ccco3)n2Cc2ccco2)cc1 | 23.5 | 3.4 | 37.0 | · | 0.2 | 0.0056 | ? | 0.0255* | 0.00507* | 0.0142* | 0.00863*
